Screening results (PubChem)
The list is not random: actives were taken first. Their share in the collection is about 5.7%.
PI4K2A block: PI4K2A (human) kinase inhibition; Q9BTU6; purified PI4K2A, ADP-Glo luminescence, 1 h; hits give low values; activity change, negative = inhibition, % at 76.9 µM; actives 0.13% (n = 420,000); AID 1346378; in the data active = activity change below about -50%; inconclusive = mostly about -30% to -49%;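 note: -100% = wells without enzyme as full effect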
Target sequence (Q9BTU6 whole entry, looked up): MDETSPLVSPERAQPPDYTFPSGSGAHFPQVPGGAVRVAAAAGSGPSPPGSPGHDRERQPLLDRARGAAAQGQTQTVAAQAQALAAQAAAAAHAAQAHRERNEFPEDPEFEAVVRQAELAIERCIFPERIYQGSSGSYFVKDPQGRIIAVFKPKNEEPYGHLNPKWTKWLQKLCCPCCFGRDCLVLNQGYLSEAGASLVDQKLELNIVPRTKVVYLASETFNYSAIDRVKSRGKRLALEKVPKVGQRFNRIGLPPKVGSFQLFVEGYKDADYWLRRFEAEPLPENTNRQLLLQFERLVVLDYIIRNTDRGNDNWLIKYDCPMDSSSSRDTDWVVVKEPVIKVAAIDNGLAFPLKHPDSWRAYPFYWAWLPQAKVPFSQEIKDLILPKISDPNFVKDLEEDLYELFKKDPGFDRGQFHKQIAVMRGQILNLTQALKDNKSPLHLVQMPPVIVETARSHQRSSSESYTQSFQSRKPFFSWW
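Compounds are screened against recombinant PI4K2A using PI as substrate and ATP, the latter dispensed at 300 microM. Reactions run one hour at ambient temperature before ADP-Glo detection; full inhibition defined by wells lacking enzyme.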
Giardia killer: kills Giardia lamblia | Giardia lamblia trophozoite viability | actives 0.15% (n = 340,000) | activity change, % at 7.66 µM, hits read low; in the data active = activity change below about -80%; inconclusive = between about -30% and that limit;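 note: parasites exposed to compound for two days anaerobically before the ATP read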
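Each well holds 100 Giardia trophozoites and compound. After two days (48 hrs) at 37 deg C in anaerobic conditions, ATP is quantified by luminescence.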
KB-3-1 cytotox: KB-3-1 parental cell cytotoxicity. KB-3-1 viability, CellTiter-Glo ATP luminescence, 72 h. Potency, µM (titrated, usually from 46.1 µM), hits mostly cytotoxic. actives 1.4% (n = 400,000); note: potency is the fitted concentration of half-maximal effect; nearly all actives have a fitted effect of over 60% in size
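Multi-concentration cytotoxicity screen in KB-3-1 cells grown in DMEM lacking phenol red with 10% FBS. After 72 h at 37 °C with compound, ATP-dependent luminescence was recorded.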
KB-V1 MDR tox: KB-V1 MDR subline cytotoxicity. actives 3.4% (n = 400,000). Potency, µM (series often up to 46.1 µM), actives largely listed as cytotoxic. KB-V1 MDR cells viability, CellTiter-Glo, 72 h; note: potency is the fitted concentration of half-maximal effect; nearly all actives have a fitted effect of over 60% in size
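Readout: CellTiter-Glo luminescence, 10 min after addition. Cells: KB-V1 MDR subline, 72 h at 37 degrees C with compound. Analysis: corrected, normalized data fitted to concentration-effect curves.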
Nrf2 inh: blocks Nrf2 signaling; A549 ARE-Fluc reporter, luciferase luminescence, 18-24 h; Potency, µM (series often up to 46 µM), inactives show top-dose activity change, negative = inhibition, most hits filed as inhibitors; actives 2.1% (n = 360,000); note: potency is the fitted concentration of half-maximal effect; nearly all actives have a fitted effect of over 60% in size
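Concentration-response testing used A549 ARE_Fluc cells at 5000 cells/well. Following an 18-24 h compound incubation, viability was read by fluorescence (Ex 405/Em 525) and luciferase output by luminescence.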
A549 tox: counter-screen for Nrf2 inhibitors: cytotoxicity in A549 cells; actives 0.16% (n = 390,000); Potency, µM (series often up to 46 µM), without a hit: at the highest dose activity change, negative = cytotoxicity, hits mostly inhibitors; A549 ARE-Fluc cells, CellTiter-Fluor viability, 18-24 h; note: potency is the fitted concentration of half-maximal effect
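A549 ARE-Fluc cells in 5% FBS OPTI-MEM, 5000 cells/well, rested 2 h then exposed to compounds in concentration-response for 18-24 h at 37 °C. Viability by CellTiter-Fluor fluorescence (Ex 405/Em 525) after 30 min; luciferase luminescence (BugLite, 15 min, RT) read afterwards.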
Starred values were filed as active, the others as inactive; i = inactive; ? = inconclusive; · = no result shown. Unless noted, calls come from the whole dose curve; as a rule, active = well fitted curve in the direction sought with a large enough effect; inconclusive = small, poorly fitted or top-dose-only effect, or another doubt; inactive = no such curve, though single readings can be large; an effect the other way counts as inactive or inconclusive. Unless noted, % is set by controls: 0 for no effect and ±100 for the full control effect.

SMILES	PI4K2A block	Giardia killer	KB-3-1 cytotox	KB-V1 MDR tox	Nrf2 inh	A549 tox
CCCCOc1ccc(C(=O)Nc2cccc(-c3nc4cccnc4s3)c2)cc1	-7	·	·	·	-6%	5%
COC(=O)c1nn(-c2ccccc2)c(=O)cc1O	-4	22	i	i	1%	0%
COC(=O)/C(C#N)=C/c1c(N2CCN(c3ccccc3)CC2)nc2ccccn2c1=O	-1	-7	i	i	26%	-10%
O=c1[nH]c(CN2CCCC2)nc2sc3c(c12)CCC3	-1	-1	i	?	-7%	-4%
COc1ccc(-c2c(C)nn(Cc3ccccc3)c2N)cc1	8	15	i	21µM*	11%	3%
Cc1ccc(C)c(Nc2nc3c(S(=O)(=O)c4ccc(Br)cc4)nnn3c3ccsc23)c1	0	·	i	i	?	?
CC(OC(=O)c1cccn1C)C(=O)Nc1ccc2c(c1)OCO2 (centres undefined)	0	5	?	i	26µM*	1%
Cc1[nH]n(-c2ccccc2)c(=O)c1/C=N/N1C(=O)c2cccc3cccc(c23)C1=O	-8	17	?	7.3µM*	-5%	-15%
COc1cc(-n2c(C)nc3cc(C(=O)N4CCCN(C(C)=O)CC4)ccc32)cc(OC)c1OC	-7	·	·	·	·	·
COc1ccc2[nH]cc(CCNC(=O)c3cnn(-c4ccc(C)cc4)c3C3CCN(C(=O)OC(C)(C)C)CC3)c2c1	2	·	i	i	15µM*	-20%
CCOC(=O)c1ccc(N2C(=O)c3[nH]nc(-c4ccc(C)cc4)c3C2c2ccc(O)c(OCC)c2)cc1 (centres undefined)	0	·	?	?	21µM*	-10%
Cc1ccc(-c2nc(N3CCN(S(=O)(=O)c4ccc(F)cc4)CC3)c3ccc(Cl)cc3n2)cc1	·	-12	·	·	-11%	6%
CC(NC(=O)COc1ccc(-c2nnco2)cc1)c1ccc(Cl)cc1Cl (centres undefined)	-4	-11	?	21µM*	-14%	14%
CCOc1ccccc1OCCn1ncc2ccc(OC)c(OC)c2c1=O	-1	2	i	i	16%	-1%
COc1cccc(NC(=O)COC(=O)COc2cccc3c2OC(C)(C)C3)c1	2	-8	·	·	15%	2%
COc1ccc(C(=O)c2ccc(OC)c(OC)c2OC)cc1	-8	7	5.8µM*	2.3µM*	25%	-16%
CC(=O)Nc1cccc(NC(=O)c2c(-c3c(Cl)cccc3Cl)noc2C)c1	-3	-15	i	?	-4%	-4%
COc1ccc(-c2cc(C)no2)cc1S(=O)(=O)Nc1cccc(C)c1	-2	-4	i	i	23µM*	-23%
COc1ccc(/C=N/NC(=O)C(=O)N2CCCCCC2)cc1	-1	-5	i	i	?	2%
CCN(CC)CCNC(=S)Nc1ccc2nc(N3CCCC3)cc(C)c2c1	1	-8	15µM*	i	2%	5.8µM*
CCOC(=O)c1c(C)oc2nc(C)nc(N3CCN(c4ccccc4)CC3)c12	-2	·	?	?	23µM*	-5%
CCOC(=O)/C(=N\Nc1ccccc1)S(=O)(=O)c1ccccc1	4	-29	i	i	?	-3%
NC(=S)Nc1nc2ccccc2s1	5	0	?	8.2µM*	?	-5%
CC(=O)c1ccc(OCCCC(=O)Nc2ccc(C)c(S(=O)(=O)N3CCCCC3)c2)cc1	-2	-3	i	?	18µM*	-29%
CCCN1/C(=C2/SC(=S)N(CC)C2=O)C=Cc2ccccc21	3	3	i	?	?	18µM*
SMILES	PI4K2A block	Giardia killer	KB-3-1 cytotox	KB-V1 MDR tox	Nrf2 inh	A549 tox
CCOc1ccc(Cl)cc1C1=CC(=O)C[C@H](c2ccc(OC)cc2)C1	-2	24	?	4.6µM*	?	-6%
O=C(/C=C/Nc1cccc(C(F)(F)F)c1)c1ccco1	5	-5	i	i	?	-8%
Cc1cc(=O)oc2cc(OCCc3ccccc3)ccc12	4	-2	21µM*	i	?	0%
CCC(=O)N1CCCc2cc(S(=O)(=O)N3CCC(C(=O)Nc4ccccc4CC)CC3)ccc21	0	·	i	?	·	0%
CCOC(=O)c1sc(N2C(=O)C(O)=C(C(=O)c3ccc(C)o3)C2c2cccc([N+](=O)[O-])c2)nc1C (centres undefined)	-1	-15	i	i	23µM*	?
CCOC(=O)C1(Cc2ccc(Cl)cc2)CCN(C(=O)CCc2ccncc2)CC1	1	10	i	4.1µM*	?	0%
CCCCCN1CCCCC(NC(=O)c2ccccc2OC)C1=O (centres undefined)	-1	·	·	·	·	·
Cn1cc([N+](=O)[O-])c(C(=O)Nc2ccc(C3CCCCC3)cc2)n1	6	-25	?	?	?	9%
C[C@]12CCC(=O)C=C1CC[C@@H]1[C@@H]2[C@@H](O)C[C@]2(C=O)[C@@H](C(=O)CO)CC[C@@H]12	-3	?	i	i	?	-13%
Cc1ccc(NC(=O)OC2CC3CC2[C@H]2CCCCN2C3)cc1 (some centres undefined)	-2	·	·	·	·	·
Cc1ccc(NC(=O)COc2ccc(Cl)cc2Cl)cc1S(=O)(=O)N1CCOCC1	0	-11	i	?	21µM*	?
Cn1c(=O)c(=O)n(C)c2cc(S(=O)(=O)N3CCN(Cc4ccc(F)cc4)CC3)ccc21	-4	·	·	·	·	·
CCOC(=O)N1CCN(C(=O)CSCC(=O)Nc2nc(-c3ccc(OC)cc3)cs2)CC1	-2	-7	?	21µM*	16%	9%
CCOc1ncccc1C(=O)Nc1cc(S(=O)(=O)N2CCCCC2)ccc1Cl	-5	12	i	i	1%	2%
CC1CCN(C(=O)CSc2nnc(-c3cc4ccccc4cc3O)n2Cc2ccco2)CC1	0	3	?	3.7µM*	?	-15%
CCCOc1ccc(CNC(=O)Cn2ncn3c(cc4sc(CC)cc43)c2=O)cc1	3	·	·	·	3%	-5%
c1cncc(N=c2scc(-c3cccc4ccccc34)n2CCCn2ccnc2)c1	-5	-18	i	12µM*	-28%	-14%
OC(C[n+]1ccccc1Cl)c1ccccc1 (centres undefined)	·	·	?	i	·	·
O=C(/C=C/Nc1cccc(C(F)(F)F)c1)c1ccc(Oc2ncccn2)cc1	3	2	i	21µM*	0%	-2%
O=C(OCC(=O)N1CCCC1)c1c[nH]c2ccccc12	-2	-24	i	i	8%	4%
CCOc1ccc(N(CC(=O)NCc2ccccc2)C(=O)Cn2nnc(-c3ccc(C)o3)n2)cc1	1	16	i	i	-2%	-2%
